# In PubChem BioAssay (Tox21):
# Calls of active or inactive are those of the source. Calls come from the whole dose curve; as a rule, active = well fitted curve in the direction sought with a large enough effect in the repeat runs; inconclusive = weak or mixed curves; inactive = flat fitted curve, though single readings scatter.
# Assay: qHTS assay to test for compound auto fluorescence at 590 nm (red) in HepG2 cell free culture (AID 720684)
# Conditions: cell-free medium autofluorescence, red 540/590 nm; series mostly up to 91.3 µM
# From the text: U.S. Tox21 Program National Center for Advancing Translational Sciences [NCATS] NIH Chemical Genomics Center [NCGC] U.S. Environmental Protection Agency [EPA] National Institutes of Environmental Health Sciences [NIEHS] National Toxicology Program [NTP] U.S. Food and Drug Administration [FDA] Tox21 Assay Overview: Compound auto fluorescence often interferes with screening of the compound library against various biological targets and signaling pathways. Some of these compounds may have fluorophoric properties. Such properties may interfere with the assay outputs resulting in false positives and/or negatives. To decrease such complications and ensure the compound activities are relevant in terms of biological response, the Tox21 10K compound library was screened for auto fluorescence. From the fluorophores used as reporter signals in our screening assays, the auto fluorescence equivalencies of compounds against three fluorophores have been evaluated: Triamterene, Fluorescein and Rose Bengal sodium for blue, green and red fluorescence, respectively. The fluorescence intensities were measured using Excitation/Emission wavelengths at 405/460nm, 485/535nm and 540/590nm for blue, green and red labels, respectively. This assay includes the red fluorescence data.
# Tox21 Assay Protocol Summary: 5 uL of culture medium (MEM containing 10% FBS) per well was dispensed into black wall/clear bottom 1536-well plates using a Multidrop Combi Dispenser (ThermoFisher Scientific, Waltham, MA). After 23 nL compound or DMSO vehicle was transferred into assay plate by a pintool work station (Kalypsys, San Diego, CA), fluorescence intensities in the assay plates were measured by an Envision (PerkinElmer, Shelton, CT) plate reader using three labels for measuring blue, green and red fluorescence at […] 460, 535 and 590nm respectively.
# % is set by controls: 0 for no effect and ±100 for the full control effect.
Compound,"fluorescence, % of Rose Bengal",outcome
Cc1cc(C)c(N=Nc2c(O)c(S(=O)(=O)O)cc3cc(S(=O)(=O)O)ccc23)cc1C,0.0175% [at 9.17 µM] (inactive),
CC(=O)NC(=O)c1ccccc1O,,inactive
C[N+](C)(C)CCCCCCCCCC[N+](C)(C)C,,inactive
CC1=CCC(O)(C(C)C)CC1 (stereo not given),,inactive
O=C(CO)[C@@H](O)[C@H](O)[C@@H](O)CO,,inactive
COc1c(N2CCNC(C)C2)c(F)cc2c(=O)c(C(=O)O)cn(C3CC3)c12 (stereo not given),,inactive
O=C(O)c1cn(C2CC2)c2cc(N3CCNCC3)c(F)cc2c1=O,0.543% [at 18.6 µM] (inactive),
O=Cc1cccc(Br)c1,,inactive
CCC1C(=O)OCC1Cc1cncn1C (stereo not given),,inactive
CC(C)(C#N)Nc1nc(Cl)nc(NC2CC2)n1,,inactive
C[C@H]1C[C@H]2[C@@H]3CCC4=CC(=O)C=C[C@]4(C)[C@H]3C(=O)C[C@]2(C)[C@@]1(O)C(=O)CO,,inactive
C[N+](C)(CCOc1ccccc1)Cc1cccs1,,inactive
CN(C)CCN(C)CCN(C)C,,inactive
OCCc1ccccn1,,inactive
CC[C@H]1OC(=O)[C@H](C)[C@@H](O[C@H]2C[C@@](C)(OC)[C@@H](O)[C@H](C)O2)[C@H](C)[C@@H](O[C@@H]2O[C@H](C)C[C@H](N(C)C)[C@H]2O)[C@](C)(OC)C[C@@H](C)C(=O)[C@H](C)[C@@H](O)[C@]1(C)O,,inactive
CC1=NN(c2cccc(S(=O)(=O)O)c2)C(=O)C1,,inactive
CCOC(=O)COC(=O)c1ccccc1C(=O)OCC,,inactive
Cc1ccnc(NS(=O)(=O)c2ccc(N)cc2)n1,0.0665% [at 18.6 µM] (inactive),
CCCCCCC1CCC(=O)O1 (stereo not given),,inactive
CC(=O)c1ccccc1[N+](=O)[O-],,inactive

Compound,"fluorescence, % of Rose Bengal",outcome
Cc1nc2ccc(CN(C)c3ccc(C(=O)N[C@@H](CCC(=O)O)C(=O)O)s3)cc2c(=O)[nH]1,,inactive
NC(=O)N[C@@H](CCC(=O)O)C(=O)O,,inactive
CC(C)(N)C#N,,inactive
CC/C=C\CCOC(C)OCC (stereo not given),,inactive
CCC(=O)OCc1ccccc1,,inactive
CCCCCCCCCCOc1cc2c(=O)c(C(=O)OCC)c[nH]c2cc1OCC,,inactive
O=C(O)Cc1csc(-c2ccc(Cl)cc2)n1,,inactive
CCCC[N+](C)(CCCC)CCCC,,inactive
CCCOC(=O)CC,,inactive
O=C(O)CCSCCC(=O)O,,inactive
COC(=O)Nc1ccc(Cl)c(Cl)c1,,inactive
OCCCCCO,,inactive
CN(C)C(=O)Oc1cccc([N+](C)(C)C)c1,,inactive
CCCc1ncc(C[n+]2ccccc2C)c(N)n1,-0.0113% [at 18.6 µM] (inactive),
CNCCO,,inactive
Cc1ncc([C@@H](CCCCCCc2ccc3c(n2)NCCC3)CC(=O)O)cn1,,inactive
Nc1ccn([C@@H]2O[C@H](CO)[C@@H](O)C2(F)F)c(=O)n1,,inactive
CC(C)c1ccc2ncccc2c1,,inactive
O=C(c1ccccc1)C1(O)CCCCC1,,inactive
Cc1ccc(-c2ncc(Cl)cc2-c2ccc(S(C)(=O)=O)cc2)cn1,,inactive
